Data taken from PubChem BioAssay (NCATS).
Inconclusive results are not listed. A call without a number means that no potency is given here. Active and inactive are the calls of the source. Calls follow the shape of the dose curve; as a rule, active = well fitted curve in the direction sought with a large enough effect; inconclusive = small, poorly fitted or top-dose-only effect, or another doubt; inactive = no such curve, though single readings can be large; an effect the other way counts as inactive or inconclusive.

Legend:
[1] = biological target: Glutathione peroxidase 1 (Homo sapiens) (UniProt P07203); experiment: Primary qHTS Assay for Inhibitors of Recombinant Selenoprotein Glutathione Peroxidase 1 (GPX1) (AID 1845191); also: nearly all actives have a fitted effect of over 65% in size; also: potency is read from the fitted curve at half-maximal effect
Chain of Glutathione peroxidase 1 (Homo sapiens) (P07203 whole entry, looked up): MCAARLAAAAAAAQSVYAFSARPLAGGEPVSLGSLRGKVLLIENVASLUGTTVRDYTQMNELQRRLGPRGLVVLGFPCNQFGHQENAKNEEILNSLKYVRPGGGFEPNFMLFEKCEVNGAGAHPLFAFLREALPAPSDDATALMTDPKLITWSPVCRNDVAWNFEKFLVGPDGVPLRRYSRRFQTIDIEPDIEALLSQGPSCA
Procedure, shortened: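 GR-coupled assay: compounds preincubated 30 min at room temperature with GPX1, then reaction started with CHP; final 10 nM GPX1, 1 mM GSH, 0.5 mM CHP, 0.5 mM NADPH, 100 nM GR, 0.01% BSA, pH 7.5 Tris buffer. NADPH fluorescence (340/450 nm) read at 0 and 15 min.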

[2] = biological target: Phospholipid hydroperoxide glutathione peroxidase GPX4 (Homo sapiens) (UniProt P36969); experiment: Primary qHTS Assay for Inhibitors of Recombinant Selenoprotein Glutathione Peroxidase 4 (GPX4) (AID 1845192); also: nearly all actives have a fitted effect of over 65% in size; also: potency is read from the fitted curve at half-maximal effect
Chain of Phospholipid hydroperoxide glutathione peroxidase GPX4 (Homo sapiens) (P36969 whole entry, looked up): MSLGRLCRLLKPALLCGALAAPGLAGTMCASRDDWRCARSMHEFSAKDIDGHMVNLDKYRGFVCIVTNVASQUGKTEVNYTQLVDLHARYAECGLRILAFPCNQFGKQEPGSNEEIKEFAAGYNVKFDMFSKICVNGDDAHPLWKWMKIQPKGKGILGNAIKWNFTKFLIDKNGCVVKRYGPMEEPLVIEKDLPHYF
Procedure, shortened: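 GR-coupled assay: recombinant GPX4 preincubated 30 min with compound at room temperature; final 200 nM GPX4, 1 mM GSH, 0.5 mM cumene hydroperoxide, 0.5 mM NADPH, 100 nM GR, 0.01% BSA, pH 7.5 Tris. NADPH fluorescence (340/450 nm) read at 0 and 15 min.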

[3] = biological target: Luciferin 4-monooxygenase (Photinus pyralis) (UniProt P08659); experiment: Primary firefly luciferase (FLuc) qHTS assay for identification of artifact compounds. (AID 1845220); also: nearly all actives have a fitted effect of over 60% in size
Procedure, shortened: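 Titrated compounds were incubated 15 min at RT, protected from light, with luciferin and ATP at 10 uM; reaction started with 10 nM FLuc, luminescence imaged at 5 min, and concentration-response fitted by Hill equation.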

[4] = Primary fluorescence-based thiol-reactive (MSTI) qHTS assay for identification of artifact compounds. (AID 1845221);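 also: series mostly up to about 54 µM; thiol-reactive compounds lower the probe fluorescence signal; nearly all actives have a fitted effect of over 65% in size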
Procedure, shortened: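 Reactivity toward the thiol probe MSTI (4 uM) is scored by fluorescence at Ex/Em 525/598 nm after 1 h at room temperature. Acetyl-MSTI and MSTI define the activity scale.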

[5] = tested on: Nanoluciferase (engineered Oplophorus gracilirostris luciferase); experiment: Primary Nanoluciferase (NLuc) qHTS assay for identification of artifact compounds. (AID 1845222); also: potency is read from the fitted curve at half-maximal effect
Procedure, shortened: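 qHTS format, against NLuc in S16 cell-conditioned medium. Nano-Glo substrate 1:100 was added after 15 min at room temperature. Luminescence was taken after a further 5 min.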

[6] = Primary redox qHTS assay for identification of artifact compounds. (AID 1845223)
Procedure, shortened: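 Amplex Red (25 uM) and HRP (250 mU/mL) in HBSS, with compounds for 15 min, then 250 uM DTT for 30 min, room temperature, dark. Fluorescence 525/598 nm read; normalized to DMSO and 10 uM DA3003; Hill fit.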

| SMILES | Potency [1] | Potency [2] | Potency [3] | Potency [4] | Potency [5] | outcome [6] |
| --- | --- | --- | --- | --- | --- | --- |
| O=[N+]([O-])c1nccn1CO[C@@H](CO)[C@H](O)CO | inactive | inactive | inactive | inactive | inactive | inactive |
| CNC(=O)c1cnn(-c2nc(N)c3ncn([C@@H]4O[C@H](CO)[C@@H](O)[C@H]4O)c3n2)c1 | inactive | inactive | – | – | – | – |
| CC(CC(C#N)(c1ccccc1)C(C)C)N(C)C (configuration not stated) | inactive | inactive | – | – | – | – |
| CC(C(O)c1ccccc1)N(C)CCOC(c1ccccc1)c1ccccc1 (configuration not stated) | inactive | inactive | inactive | inactive | inactive | inactive |
| O=C(CS(=O)Cc1ccco1)NC/C=C\COc1cc(CN2CCCCC2)ccn1 (configuration not stated) | 18 µM (active) | inactive | – | – | – | – |
| O=C1NCCN1CCN1CCC(c2cn(-c3ccc(F)cc3)c3ccc(Cl)cc23)CC1 | inactive | inactive | – | – | – | – |
| O=C(CCC1CCN(Cc2ccccc2)CC1)c1ccc2c(c1)NCCCC2 | inactive | inactive | inactive | inactive | inactive | inactive |
| N#Cc1cc(NC(=O)C(=O)O)c(Cl)c(NC(=O)C(=O)O)c1 | inactive | inactive | – | – | – | – |
| CC1(C)O[C@@H]2C[C@H]3[C@@H]4C[C@H](F)C5=CC(=O)C=C[C@]5(C)[C@@]4(F)[C@@H](O)C[C@]3(C)[C@]2(C(=O)CO)O1 | inactive | inactive | – | – | – | – |
| CC(=O)Oc1ccc(C2(c3ccc(OC(C)=O)cc3)Oc3ccccc3NC2=O)cc1 | inactive | inactive | inactive | inactive | inactive | inactive |
| O=C(O)/C=C(\CC(=O)O)C(=O)O | inactive | inactive | – | – | – | – |
| CCOc1ccc(NS(=O)(=O)c2ccc(N)cc2)nn1 | inactive | inactive | – | – | – | – |
| CCN(CC)C(=O)C1CN2CCc3cc(OC)c(OC)cc3C2CC1OC(C)=O (configuration not stated) | inactive | inactive | – | – | – | – |
| CC(=O)/C=C/C=C1/C2CCC(C2)C1(C)C (configuration not stated) | inactive | inactive | – | – | – | – |
| CCN1CCN(c2cc(-c3ccc(F)cc3)c3c(n2)CCCCCC3)CC1 | inactive | inactive | inactive | inactive | inactive | inactive |
| Cc1ccc(C(C)OC(=O)C2(C)CCC(C(=O)O)C2(C)C)cc1 (configuration not stated) | inactive | inactive | – | – | – | – |
| CN1CCC(N(Cc2cccs2)c2ccccc2)CC1 | inactive | inactive | inactive | inactive | inactive | inactive |
| CC(=O)[C@H]1CC[C@H]2[C@@H]3C=CC4=CC(=O)CC[C@@]4(C)[C@@H]3CC[C@]12C | inactive | inactive | inactive | inactive | inactive | inactive |
| CCNC(=O)NCCCOc1cccc(CN2CCCCC2)c1 | inactive | inactive | inactive | inactive | inactive | inactive |
| O=C(CCCCCCCCC#CI)Oc1ccccc1 | inactive | – | inactive | inactive | – | inactive |
| CC(=O)OCC(=O)Nc1cc(C#N)cc(NC(=O)COC(C)=O)c1Cl | inactive | inactive | inactive | inactive | inactive | inactive |
| C=CCOc1cc(Cl)ccc1C(=O)NCCN(CC)CC | inactive | inactive | inactive | inactive | inactive | inactive |
| CCOC(=O)c1ccc(NC(=O)CN2CCCCC2)cc1 | inactive | inactive | inactive | inactive | inactive | inactive |
| O=C(NN1CCCC1)NS(=O)(=O)c1ccc(Cl)cc1 | inactive | inactive | inactive | inactive | inactive | inactive |
| CC[N+](CC)(CC)CCOC(=O)C(C1CCCC1)C1CCCC1 | – | inactive | – | – | – | – |
| O=C(O)Cc1ccccc1Oc1ccc(Cl)cc1Cl | inactive | inactive | inactive | inactive | – | inactive |
| Nc1ncnc2nc[nH]c12 | – | inactive | – | – | – | – |

| SMILES | Potency [1] | Potency [2] | Potency [3] | Potency [4] | Potency [5] | outcome [6] |
| --- | --- | --- | --- | --- | --- | --- |
| O=C(O)[C@H](O)[C@@H](O)[C@H](O[C@@H]1O[C@H](CO)[C@H](O)[C@H](O)[C@H]1O)[C@H](O)CO | – | inactive | – | – | – | – |
| CC[C@@]1(O)C(=O)OCc2c1cc1n(c2=O)Cc2c-1nc1ccccc1c2/C=N/OC(C)(C)C | – | 12.6 µM (active) | – | – | – | – |
| CCCCCOc1ccc(C2SC(=O)NC2=O)cc1OCC (configuration not stated) | – | – | inactive | inactive | inactive | inactive |
| CN(CC1(C)CCCO1)S(=O)(=O)c1ccc(Cl)c(S(N)(=O)=O)c1 (configuration not stated) | inactive | inactive | inactive | inactive | inactive | inactive |
| C[C@H](CN1CCCC1)C(=O)c1ccc(C(F)(F)F)cc1 | inactive | – | inactive | inactive | inactive | inactive |
| Cc1cccc(N(C)C(=S)Oc2ccc3c(c2)CCC3)c1 | inactive | inactive | inactive | inactive | inactive | inactive |
| CC(=O)O[C@@H]1C(=O)O[C@@H]2[C@H]1OC(=O)[C@@H]2OC(C)=O | inactive | inactive | inactive | inactive | inactive | inactive |
| COC(=O)C1=C(C)NC(COC(N)=O)=C(C(=O)OC(C)C)C1c1cccc(Cl)c1Cl (configuration not stated) | inactive | inactive | inactive | inactive | – | inactive |
| CC[N+]1(CC)CCC(=C(c2ccccc2)c2ccccc2)C1C (configuration not stated) | inactive | inactive | inactive | inactive | inactive | inactive |
| CC1CC(=O)NN=C1c1ccc(NCC(C)(C)NCC(O)COc2cc(Cl)ccc2C#N)cc1 (configuration not stated) | – | – | inactive | – | inactive | inactive |
| Cn1cc(S(C)=O)c(=O)c2ccc(F)cc21 (configuration not stated) | inactive | inactive | inactive | inactive | inactive | inactive |
| CCOC(=O)c1ccc(OCCN2C[C@H](O)[C@@H](O)[C@H](O)[C@H]2CO)cc1 | inactive | inactive | inactive | inactive | inactive | inactive |
| CN1[C@@H]2CC[C@H]1CC(NC(=O)n1c(=O)[nH]c3ccccc31)C2 (some centres not stated) | inactive | inactive | inactive | inactive | inactive | inactive |
| OC1(c2ccc(Cl)c(C(F)(F)F)c2)CCN(CCCC(c2ccc(F)cc2)c2ccc(F)cc2)CC1 | inactive | inactive | inactive | inactive | inactive | inactive |
| CC1CN(c2cc3c(cc2F)c(=O)c(C(=O)O)cn3-c2ccc(F)cc2F)CCN1 (configuration not stated) | – | inactive | inactive | inactive | inactive | inactive |
| CC(C)(C)c1nnc(NS(=O)(=O)c2ccccc2)s1 | inactive | – | inactive | inactive | – | inactive |
| CCCN(CCC)C(=O)C(CCC(=O)OCCCN1CCN(CCOC(=O)Cc2c(C)n(C(=O)c3ccc(Cl)cc3)c3ccc(OC)cc23)CC1)NC(=O)c1ccccc1 (configuration not stated) | inactive | inactive | inactive | inactive | inactive | inactive |
| COc1cc(NS(=O)(=O)c2ccc(N)cc2)nc(C)n1 | inactive | – | inactive | inactive | inactive | inactive |
| Cc1ccccc1C(=O)N1CC/C(=N\OS(=O)(=O)O)c2ccc(Cl)cc21 | inactive | inactive | inactive | inactive | 26.9 µM (active) | inactive |
| CCCCNc1ccc(C(=O)OCCN(CC)CC)cc1 | inactive | inactive | inactive | inactive | inactive | inactive |
| CC1c2ccccc2CN1NC(=O)c1ccc(Cl)c(S(N)(=O)=O)c1 (configuration not stated) | inactive | – | inactive | inactive | – | inactive |
| CCC(C(=O)NC(=O)NC(C)=O)c1ccccc1 (configuration not stated) | inactive | inactive | inactive | inactive | inactive | inactive |
| CN(C)C(=O)CNC(=O)Cc1ccccc1 | inactive | inactive | inactive | inactive | inactive | inactive |
| C[N+]1(CC2COC(c3ccccc3)(c3ccccc3)O2)CCCCC1 (configuration not stated) | inactive | – | inactive | inactive | inactive | inactive |
| CO/N=C(/C(=O)N[C@@H]1C(=O)N2C(C(=O)O)=C(Cn3nnc(C)n3)CS[C@H]12)c1csc(N)n1 | 14.3 µM (active) | inactive | inactive | inactive | inactive | inactive |
| Brc1ccc([C@H]2CN3CCSC3=N2)cc1 | inactive | inactive | inactive | inactive | inactive | inactive |
